Compounds with a hit are over-represented: about 28% of the library has one in this group of screens.
Mac1 fbg inh: inhibitors of CD11b/CD18 adhesion to fibrinogen, primary screen, K562 cells, luminescence. inhibition, % at 10 µM. actives 0.54% (n = 93,000). ATPlite luminescence; Mn2+ added to activate the integrin. Integrin beta-2 (Homo sapiens) + Integrin alpha-M (Homo sapiens), P05107+P11215;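 active = primary inhibition of 50% or more at 10 µM, then 40% or more on retest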
CYP2C9 activ: human CYP2C9 activators, primary screen, biochemical, luminescence | Cytochrome P450 2C9 (Homo sapiens), P11712 | recombinant CYP2C9, luciferin-H conversion; stronger effect = higher value; factor 1 = untreated enzyme, 0 = blocked | activation factor at 5 µM | actives 1.4% (n = 96,000);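 active = activation factor of 2 or more for CYP2C9 at a 5 µM dose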
Target sequence (P11712 whole entry, looked up): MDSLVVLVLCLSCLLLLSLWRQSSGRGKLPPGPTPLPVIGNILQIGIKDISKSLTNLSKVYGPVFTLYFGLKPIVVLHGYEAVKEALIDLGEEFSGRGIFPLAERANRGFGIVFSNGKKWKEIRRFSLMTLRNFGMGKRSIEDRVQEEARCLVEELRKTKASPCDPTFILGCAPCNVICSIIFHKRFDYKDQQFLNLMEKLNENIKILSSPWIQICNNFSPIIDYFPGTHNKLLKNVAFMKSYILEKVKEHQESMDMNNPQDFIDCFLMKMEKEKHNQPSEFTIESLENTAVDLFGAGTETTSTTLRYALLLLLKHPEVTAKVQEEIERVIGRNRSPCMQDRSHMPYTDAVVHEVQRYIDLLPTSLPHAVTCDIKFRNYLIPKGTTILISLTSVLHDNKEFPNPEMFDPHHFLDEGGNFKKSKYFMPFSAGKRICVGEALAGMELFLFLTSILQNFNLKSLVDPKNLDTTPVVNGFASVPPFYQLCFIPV
CYP2C9 inh: blockers of cytochrome P450 2C9 activity – biochemical, luminescence, ADME assay, primary screen; P11712; CYP2C9 Supersomes, luciferin-H conversion; actives 20% (n = 96,000); inhibition, % at 5 µM; AID 777, 2007;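 active = blocking of liver enzyme CYP2C9 beyond about 50% at 5 µM, limit read from the data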
Mac1 fbg enh: enhancers of CD11b/CD18 adhesion to fibrinogen, primary screen, K562 cells, luminescence; Integrin beta-2 (Homo sapiens) + Integrin alpha-M (Homo sapiens), P05107+P11215; activation, % at 10 µM; AID 1499, 2009; ATPlite luminescence; actives 0.07% (n = 93,000);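 active = 10 µM primary screen giving 50% or more activity, confirmed by 40% or more on retest at that dose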
CYP2C19 inh: blockers of cytochrome P450 2C19 activity – biochemical, luminescence, ADME assay, primary screen; inhibition, % at 5 µM; CYP2C19 Supersomes, luciferin-H EGE luminescence, 30 min; actives 21% (n = 96,000); AID 778, 2007;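 active = CYP2C19 inhibition above a set limit at 5 µM in the primary screen, cut at about 50% in these data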
CYP2C19 activ: human CYP2C19 activators, primary screen, biochemical, luminescence; activation factor at 5 µM; 96,000 tested, under 10 active; Cytochrome P450 2C19 (Homo sapiens), P33261; AID 1025, 2008; recombinant CYP2C19, luciferin-H EGE luminescence; stronger effect = higher value; 0 = fully inhibited enzyme, 1 = untreated enzyme;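 active = activation factor of at least 2 at 5 µM in the primary screen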
Hits are given with their value; – = inactive; · = not tested or not shown.

SMILES	Mac1 fbg inh	CYP2C9 activ	CYP2C9 inh	Mac1 fbg enh	CYP2C19 inh	CYP2C19 activ
Cc1ccc(S(=O)(=O)Nc2cccc(-c3cn4ccsc4n3)c2)cc1	–	–	98.9	–	100.0	–
O=c1nc2scc(-c3ccccc3)n2c2ccccc12	–	–	–	–	–	–
Cc1[nH]c(=O)[nH]c(=O)c1/C=C/C(=O)OCC(C)C	–	·	·	–	·	·
CCOCCCNC(=S)N1CCN(C(=O)C(=O)Nc2ccc(C(=O)OC)cc2)CC1	–	·	·	–	·	·
CCCCn1nc(NC(=O)c2cccs2)c2cc3ccccc3nc21	–	–	–	–	–	–
O=C(NCCc1ccccc1)c1cc(S(=O)(=O)N2CCOCC2)ccc1F	–	–	54	–	–	–
O=C(COC(=O)c1cc(-c2ccccc2Cl)nc2ccccc12)Nc1ncc(C(F)(F)F)cc1Cl	–	·	·	–	·	·
CCOc1ccc(N(CC(=O)NC2CCCC2)C(=O)CCCC(=O)Nc2ccccn2)cc1	–	–	–	–	–	–
COc1ccc(NC(=O)CC2C(=O)N(c3cccc(OC)c3)C(=O)N2C2CCCCC2)cc1 (stereo not given)	–	–	–	–	–	–
COC(=O)c1ccccc1NC(=O)C1CCCN(S(=O)(=O)c2ccc(OC)cc2)C1 (stereo not given)	–	–	73	–	54	–
CCC(C)(C)n1nnnc1C(c1cccnc1)N1CCCc2ccccc21 (stereo not given)	–	–	–	–	–	–
CC(=O)Nc1ccc(OCC(O)CN2CCN(c3ccc(C)c(Cl)c3)CC2)cc1 (stereo not given)	–	–	73	–	68	–
COc1ccc(C)cc1S(=O)(=O)NCCC1=CCCCC1	–	–	–	–	–	–
CCOC(=O)CNC(=O)C(Cc1ccccc1)NS(=O)(=O)c1cccs1 (stereo not given)	–	–	–	–	–	–
COC(=O)c1ccccc1NC(=O)C(C)NS(=O)(=O)c1ccc(OC)cc1 (stereo not given)	–	–	–	–	57	–
Cc1cccc(Cn2cnc3ccccc32)c1	–	–	53	–	84	–
O=C(Nc1ccc(S(=O)(=O)N2CCc3ccccc3C2)cc1)C1CCCO1 (stereo not given)	–	–	–	–	–	–
O=C(CNS(=O)(=O)c1ccc2ccccc2c1)OCc1csc(-c2ccccc2)n1	–	·	·	–	·	·
CCOC(=O)C(NCc1ccc2c(c1)OCO2)(NC(=O)CC)C(F)(F)F (stereo not given)	–	–	88	–	97	–
COc1cc(OC)cc(-c2cc(N)n(S(=O)(=O)Cc3ccccc3)n2)c1	–	–	87	–	–	–
O=C(NCCc1csc(-c2ccccc2)n1)c1cccs1	–	–	73.9	–	–	–
Cc1cccc(OCCc2nnc(N)s2)c1C	–	–	–	–	–	–
Cn1c(=O)c2c(nc(N3CCCCCC3)n2CC(O)COc2ccccc2)n(C)c1=O (stereo not given)	·	–	–	·	–	–
C#CCSC1=C(C#N)C(c2cccs2)C(C(=O)OCC)=C(C)N1 (stereo not given)	–	–	72	–	64	–
CC(C)C(C)(C#N)NC(=O)CSc1ncnc2sc(-c3ccccc3)cc12 (stereo not given)	–	–	83.2	–	96.4	–
SMILES	Mac1 fbg inh	CYP2C9 activ	CYP2C9 inh	Mac1 fbg enh	CYP2C19 inh	CYP2C19 activ
O=C(NCc1cccnc1)NC(C(F)(F)F)C(F)(F)F	–	–	–	–	66.4	–
O=C(NCc1cccnc1)C1COc2ccccc2O1 (stereo not given)	·	–	–	·	–	–
COc1ccc(/C=N/NS(=O)(=O)c2ccccc2)cc1OS(=O)(=O)c1ccccc1	–	–	93.5	–	–	–
CCCCN(CC)C(=O)Cn1c(=O)sc2ccccc21	–	–	–	–	–	–
O=C(COC(=O)C1CCCN1C(=O)c1cccs1)Nc1ccc2c(c1)OCO2 (stereo not given)	–	–	–	–	–	–
CCN(CC)c1nc2n(c(=S)n1)CCS2	–	–	–	–	–	–
CCCCN(CCCC)S(=O)(=O)c1ccc(NC(=O)c2cccs2)cc1	–	–	91	–	60	–
Cc1nc(CNS(=O)(=O)c2cc(C)c(C)cc2C)cs1	–	–	–	–	87	–
CCCc1[nH]nc2c1C(c1ccc(OC)c(Cn3nnc4ccccc43)c1)C(C#N)=C(N)O2 (stereo not given)	–	–	62.5	–	–	–
CCOc1ccc(OCC)c(NC(=O)C2CCCN(S(=O)(=O)c3c(C)n[nH]c3C)C2)c1 (stereo not given)	–	–	64	–	–	–
O=[N+]([O-])c1ccccc1/C=N/Nc1nnc(-c2ccccc2)c(-c2ccccc2)n1	–	·	·	–	·	·
Cc1cccc(NCc2ccccc2O)c1	–	–	51	–	92	–
CC(=O)c1cccc(NC(=O)C2CC(c3ccc(F)cc3)=NO2)c1 (stereo not given)	–	–	–	–	68	–
CCn1c(N)c(C(=O)NCC2CCCO2)sc1=S (stereo not given)	–	–	–	–	–	–
CCC(=O)Nc1ccc(N2CCN(C(=O)c3ccccc3C)CC2)cc1	–	–	–	–	–	–
Cc1ccc(-c2noc(CCC(=O)NC3CCCc4ccccc43)n2)cc1 (stereo not given)	–	–	62	–	–	–
Brc1cccc(-c2nnc(SCc3ccon3)n2-c2ccccc2)c1	–	–	–	–	50.4	–
CC(=O)N(C)c1nc(-c2ccc(Cl)cc2)cs1	–	–	–	–	–	–
COC(=O)c1cc(Cc2ccc(N)c(C(=O)OC)c2)ccc1N	–	–	–	–	–	–
CCN(CC)S(=O)(=O)c1cccc(-c2cn3cc(C)ccc3n2)c1	–	–	67	–	61	–
O=c1c2[nH]c3ccc(F)cc3c2ncn1CCCN1CCOCC1	–	–	–	–	–	–
CC(=O)c1c(C)[nH]c(C(=O)OCC(=O)N2CCN(S(=O)(=O)c3ccc(C)cc3C)CC2)c1C	–	–	50.5	–	60.6	–
Cc1ccc2occ(C3N[C@H](C(=O)O)CS3)c(=O)c2c1 (stereo not given in full)	·	–	–	·	–	–
O=C(CSCC(=O)N1CCN(c2ccccc2)CC1)Nc1nc(-c2ccc(Cl)s2)cs1	–	–	61.0	–	–	–
COc1ccc(N2C(=O)c3ccccc3NC23CCCCC3)cc1	–	–	63.5	–	–	–
Cc1cccc(NC(=O)CSc2nc3ccccc3o2)c1	–	–	–	–	69	–
O=C(Nc1ccc(Cl)cn1)c1ccc(COCC(F)(F)C(F)F)o1	–	–	–	–	72	–
Cc1ccc(CNC(=O)CSc2n[nH]c(N)n2)cc1	–	–	–	–	–	–
c1ccc(CC2CCN(Cc3nc(-c4ccccc4)no3)CC2)cc1	–	–	–	–	–	–
O=C(Nc1cccc(C(F)(F)F)c1)c1cc(-c2ccc(F)cc2)on1	–	3.5	–	–	–	–
